High-throughput results as filed in PubChem BioAssay.
An excerpt weighted towards active compounds, which were near 22% of everything screened.
CYP2C19 activ – increases human CYP2C19 enzyme activity; P33261; 96,000 tested, under 10 active; recombinant CYP2C19, luciferin-H EGE luminescence; active compounds read high; 0 = fully inhibited enzyme, 1 = untreated enzyme; activation factor at 5 µM;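 active = activation factor of at least 2 at 5 µM in the primary screen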;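 also: 0 = wells with 2.5 mM tranylcypromine and 1 = vehicle-only wells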
Target sequence (P33261 whole entry, looked up): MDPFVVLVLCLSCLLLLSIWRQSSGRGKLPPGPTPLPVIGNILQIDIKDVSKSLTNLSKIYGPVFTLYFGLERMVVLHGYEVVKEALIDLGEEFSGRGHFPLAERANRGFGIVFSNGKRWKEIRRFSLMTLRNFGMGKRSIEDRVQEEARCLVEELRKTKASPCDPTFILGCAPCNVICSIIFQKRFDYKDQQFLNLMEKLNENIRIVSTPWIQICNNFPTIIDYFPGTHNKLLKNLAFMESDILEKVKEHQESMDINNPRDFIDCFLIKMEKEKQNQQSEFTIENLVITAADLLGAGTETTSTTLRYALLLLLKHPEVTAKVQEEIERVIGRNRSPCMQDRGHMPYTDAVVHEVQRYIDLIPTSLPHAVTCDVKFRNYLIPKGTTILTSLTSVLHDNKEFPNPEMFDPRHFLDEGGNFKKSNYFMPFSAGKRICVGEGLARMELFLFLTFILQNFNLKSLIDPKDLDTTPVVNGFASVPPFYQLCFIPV
CYP2C9 inh – inhibitors of human CYP2C9 | inhibition, % at 5 µM | P11712 | 96,000 tested, 20% active | CYP2C9 Supersomes, luciferin-H conversion, luminescence;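 active = blocking of liver enzyme CYP2C9 beyond about 50% at 5 µM, limit read from the data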
CYP2C9 activ – CYP2C9 (human) activation; 96,000 tested, 1.4% active; recombinant CYP2C9, luciferin-H conversion, luminescence; active compounds read high; factor 1 = untreated enzyme, 0 = blocked; activation factor at 5 µM; AID 1024;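 active = activation factor of 2 or more for CYP2C9 at a 5 µM dose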;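 also: 0 = sulfaphenazole-blocked wells and 1 = vehicle-only wells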
CYP2C19 inhib – inhibitors of human CYP2C19. AID 778. inhibition, % at 5 µM. P33261. CYP2C19 Supersomes, luciferin-H EGE luminescence, 30 min. 96,000 tested, 21% active;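 active = CYP2C19 inhibition above a set limit at 5 µM in the primary screen, cut at about 50% in these data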;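 also: plate controls were negative control wells for no effect and 2.5 mM tranylcypromine positive control for full effect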
Measles CPE – protection of cells from measles virus; 140,000 tested, 1.5% active; Measles virus-infected cells, CPE protection, absorbance; AID 841; protection (pct of control), % at 4 µM; in the data active = protection mostly above about 24%, no sharp cut-off; inactive = mostly below about 26%
Numbers without * were called inactive; . = no result shown.

SMILES	CYP2C19 activ	CYP2C9 inh	CYP2C9 activ	CYP2C19 inhib	Measles CPE
COP(=O)(OC)c1nc(-c2ccccc2)oc1N1CCOCC1	.	.	.	.	13
COCCCNCCCCSc1ccc(Cl)cc1	.	.	.	.	2
O=C(O)CCC(=O)NNc1ccccc1[N+](=O)[O-]	.	.	.	.	14
COC(=O)C1=C(C)Nc2c(c(=O)n(C)c(=O)n2C)C1c1ccncc1 (configuration not stated)	.	.	.	.	4
COc1ccc(CN2CCC(=O)NC2=O)cc1	0.6	-2	1	44	11
CC(C)NC(=S)N/N=C1\CCCCC1C1CCCCC1 (configuration not stated)	0.4	80*	0.2	63*	5
C=CCNC(=O)C1CCN(c2c([N+](=O)[O-])cc(C(F)(F)F)cc2[N+](=O)[O-])CC1	0.9	22	0.8	14	5
O=C(CCCN1CCC(O)(c2ccc(Cl)cc2)CC1)c1ccc(F)cc1	.	.	.	.	27
O=c1[nH]c(CCC2CCCC2)nc2ccccc12	.	.	.	.	5
CCCCC(=O)Nc1ccc(NC(=S)NC(=O)CCCCl)cc1OC	.	.	.	.	2
COc1ccc(CCC(C)NC2C3CC4CC(C3)CC2C4)cc1 (configuration not stated)	0.9	1	1	6	1
COc1ccc(S(=O)(=O)N=C2C=C(C)C(=O)C(C)=C2)cc1	0.3	-66	1.7	66*	22
COc1ccccc1-c1nc(C#N)c(NCc2ccc(F)cc2)o1	0.2	60*	0.4	76*	8
CCOC(=O)c1c(-c2ccc(OC)cc2)csc1NC(=O)CNCc1ccco1	0.5	70*	0.3	53*	8
COc1ccc(CN2C(=O)C3C4C=CC(C4)C3C2=O)cc1 (configuration not stated)	0.8	8	0.9	16	1
COc1ccc2c(c1)c(=O)oc1cc(OCC(=O)NC3CC3)ccc12	0.4	15	0.8	60*	4
Fc1ccccc1COc1ccc(Br)cc1CNCc1ccncc1	0	84*	0.2	99*	4
COc1ccc(CN2C(=O)[C@@H]3C(c4ccccc4Cl)=NO[C@@H]3C2=O)cc1	0.1	70*	0.3	87*	5
C/C(=N\NC(=O)c1c(Cl)c(C)nn1C)c1cccc(NC(=O)COc2ccc(Cl)cc2)c1	0.7	40	0.6	34	5
Cc1coc(C)c1C(=O)CC1(O)C(=O)Nc2cc(Cl)cc(Cl)c21 (configuration not stated)	0.4	50	0.5	59*	13
COc1cccc(CN2CCN(C(=O)c3cccs3)CC2)c1OC	0.5	16	0.8	50	25
CCCCC(=O)Nc1ccc(NC(=O)c2ccccc2[N+](=O)[O-])cc1OC	.	.	.	.	6
ONC(=Nc1ccc(Cl)cc1)c1ccc(Cl)cc1	0.3	55*	0.4	71*	3
CCc1nc2c(n1O)CCc1nonc1-2	0.9	40	0.6	6	4
CCCCC(=O)N/N=C/c1ccc(N2CCOCC2)c([N+](=O)[O-])c1	.	.	.	.	1
SMILES	CYP2C19 activ	CYP2C9 inh	CYP2C9 activ	CYP2C19 inhib	Measles CPE
COc1ccc(-c2cc(C(=O)NCc3cn(C)nc3C)c3ccccc3n2)cc1OC	.	.	.	.	6
O=C(Nc1ccccc1)N(CCN1CCOCC1)Cc1cccc(Cl)c1	0.2	84*	0.2	79*	14
COc1ccc(N2CCC(CNC(=O)Nc3ccccc3)C2)cc1 (configuration not stated)	0.4	38	0.6	60*	19
CC(=O)Nc1c(O)nc(SCC(=O)Nc2c(C)cccc2C)[nH]c1=O	1.1	0	1	-8	11
CCCC1=C(C(=O)OCC)C(c2ccc(F)cc2)n2ncnc2N1 (configuration not stated)	0.5	76*	0.2	55*	17
CC(C)C[C@H](NC(=O)OC(C)(C)C)C(=O)N1CCC(C(=O)N[C@@H](Cc2ccccc2)C(=O)O)CC1	.	.	.	.	5
O=C(c1ccccc1)N(CCN1CCOCC1)C1(C(=O)Nc2ccccc2)CCCCC1	0.3	23	0.8	69*	19
CN1CCN(S(=O)(=O)c2ccc(Sc3nnc(-c4cccs4)n3-c3ccccc3)nc2)CC1	1	8	0.9	-3	3
O=c1cc(CN2CCN(S(=O)(=O)c3ccc4c(c3)OCCO4)CC2)c2ccc(O)cc2o1	1.1	66*	0.3	-10	4
CC1(C)CC(=O)C2=C(C1)OC(N)=C(C#N)C2C1C=CCCC1 (configuration not stated)	0.7	60*	0.4	30	15
COc1ccc(-c2csc(N(CC3CCCO3)C(=O)c3ccco3)n2)cc1 (configuration not stated)	1.1	-1	1	-6	7
